PubChem BioAssay AID2284354 (EPA ToxCast)
Records with an inconclusive call do not appear. Active and inactive are the calls of the source. Rule for the calls: active = hit-call score of the fitted dose curve at least 0.9, where 1 is the maximum; inconclusive = response in the unintended direction; inactive = score below 0.9.

target: human Retinoid X Receptor beta (RXRb), RXRB (gene 6257) (UniProt P28702); test: ATG_hRXRb_EcoTox2: Attagene TRANS-FACTORIAL EcoTox-2 HepG2 Assay for human Retinoid X Receptor beta (RXRb)
Procedure: ATG_EcoTox2 is a cell-based, multiplexed assay created by modifying the existing Attagene TRANS-FACTORIAL system to include a panel of nuclear receptors from some or all the following species: human (Homo sapiens), african clawed frog (Xenopus laevis), rainbow trout (Oncorhynchus mykiss), japanese medaka (Oryzias latipes), and zebrafish (Danio rerio). The ECOTOX2-FACTORIAL format uses HepG2, a human liver cell line, with measurements taken at 24 hours after chemical dosing in a 24-well plate. ATG_hRXRb_EcoTox2 is one of 29 assay components calculated in the ATG_EcoTox2 assay. It is designed to make measurements of mRNA induction, a form of inducible reporter, as detected with fluorescence intensity signals by Reverse transcription polymerase chain reaction (RT-PCR) and Capillary electrophoresis technology.The assay endpoint ATG_hRXRb_EcoTox2 was analyzed in the positive analysis fitting direction relative to DMSO as the negative control and baseline of activity. Using a type of inducible reporter, measures of mRNA for gain-of-signal activity can be used to understand the reporter gene at the transcription factor-level as they relate to the gene RXRb. Furthermore, this assay endpoint can be referred to as a primary readout, because this assay has produced multiple assay endpoints where this one serves a reporter gene function. To generalize the intended target to other relatable targets, this assay endpoint is annotated to the nuclear receptor intended target family, where the subfamily is non-steroidal.
Human liver HepG2 cells are transiently transfected with multiple reporter transcription units (MRTUs) in 6-well plates using FuGene 6 reagent (Roche; 3 ml FuGene/1 mg DNA). The MRTU constructs are regulated by a cis-regulating element (promoter). Each RTU expresses a GAL4-UAS that regulates the transcription of a nearby target reporter gene sequence. A major difference between the CIS and TRANS system is that in CIS activities of endogenous TFs are measured, whereas the TRANS assay evaluates changes in activities of exogenous, chimeric NR-Gal4 proteins. […] At the end of 24 hour incubation, total RNA was isolated using TriZol reagent (Invitrogen). The isolated RNA is then reverse-transcribed using oligo(dT) primer and Mo-MLV reverse transcriptase (Invitrogen) with DNAse I (Ambion) treatment for 30 min. The one-tenth of the produced cDNA was amplified by PCR using Taq DNA polymerase (Invitrogen) and two reporter sequence-specific primers. […] The fragments were purified using Qiaquick PCR columns (Qiagen), analyzed on an ABI 3130xL genetic analyzer (Applied Biosystems) with peak positions identified by using a set of X-rhodamine (ROX)-labeled MapMarker1000 molecular weight standards (BioVentures). […]

Sequence of human Retinoid X Receptor beta (RXRb), RXRB (gene 6257) (P28702 whole entry, looked up): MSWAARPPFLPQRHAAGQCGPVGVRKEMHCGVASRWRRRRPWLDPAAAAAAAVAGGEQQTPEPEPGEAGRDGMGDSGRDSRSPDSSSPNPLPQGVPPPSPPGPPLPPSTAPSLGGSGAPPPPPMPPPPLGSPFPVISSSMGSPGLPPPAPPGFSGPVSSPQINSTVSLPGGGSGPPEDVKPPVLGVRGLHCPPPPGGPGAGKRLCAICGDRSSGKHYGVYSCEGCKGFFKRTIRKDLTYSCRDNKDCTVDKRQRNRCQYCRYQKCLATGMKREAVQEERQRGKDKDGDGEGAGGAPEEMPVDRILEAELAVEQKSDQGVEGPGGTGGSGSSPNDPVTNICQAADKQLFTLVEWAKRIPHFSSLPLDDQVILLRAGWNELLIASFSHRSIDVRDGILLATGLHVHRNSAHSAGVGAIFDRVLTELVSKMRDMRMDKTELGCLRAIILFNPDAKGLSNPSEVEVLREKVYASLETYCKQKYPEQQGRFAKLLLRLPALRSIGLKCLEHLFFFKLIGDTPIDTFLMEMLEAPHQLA

Which outcome does the source give for O=S(=O)(O)C(F)(F)C(F)(F)C(F)(F)C(F)(F)C(F)(F)C(F)(F)F here?
Its outcome is “inactive”.

Which AC50 does the source give for CCCCOCN(C(=O)CCl)c1c(CC)cccc1CC here?
The AC50 was 36.6 µM (active).

O=C(O)C(F)(F)C(F)(F)C(F)(F)C(F)(F)C(F)(F)C(F)(F)C(F)(F)F was tested. Which AC50 did it give?
Its AC50 is 29 µM (active).

For [Cl][Sn]([c]1ccccc1)([c]1ccccc1)[c]1ccccc1, which AC50 is on record?
The AC50 was 0.041 µM (active).
